Here are results for 2 compounds from paper PMC11062922 (Nature Chemical Biology, 2023).

Holding throughout (set-up): species or system human, MV4-11 + K-562 + COLO205 + SK-N-BE2 + OVCAR-8
Test [1] deals with ADCK1. The conditions noted are these: read-out: apparent Kd, compound concentrations: 100 nM and 1000 nM (sheet 'Samples'), n = 1.
Test [2] relates to ADRBK1. The conditions noted are these: read-out: apparent Kd; compound concentrations: 100 nM and 1000 nM (sheet 'Samples'), CATDS: 2.4838233603700199E-2; n = 1.
Test [3] has as its system AKT1. To be noted: read-out: apparent Kd, compound concentrations: 100 nM and 1000 nM (sheet 'Samples'), n = 1.
Test [4] deals with AKT2. The conditions noted are these: read-out: apparent Kd, compound concentrations: 100 nM and 1000 nM (sheet 'Samples'), n = 1.
Test [5] concerns CDK16. The conditions noted are these: read-out: apparent Kd; compound concentrations: 100 nM and 1000 nM (sheet 'Samples'), CATDS: 6.3577465529015803E-2; n = 1.
Test [6] deals with CDK17. To be noted: read-out: apparent Kd; compound concentrations: 100 nM and 1000 nM (sheet 'Samples'), CATDS: 3.37360280865171E-2; n = 1.
Test [7] deals with CDK1. The conditions noted are these: read-out: apparent Kd; compound concentrations: 100 nM and 1000 nM (sheet 'Samples'), CATDS: 2.7245131481605699E-2; n = 1.
Test [8] relates to CDK2. The conditions noted are these: read-out: apparent Kd; compound concentrations: 100 nM and 1000 nM (sheet 'Samples'), CATDS: 4.36970242470427E-2; n = 1.
Test [9] relates to CDK6. The conditions noted are these: read-out: apparent Kd; compound concentrations: 100 nM and 1000 nM (sheet 'Samples'), CATDS: 3.4671115454836803E-2; n = 1.
Test [10] relates to CDK9. The conditions noted are these: read-out: apparent Kd; compound concentrations: 100 nM and 1000 nM (sheet 'Samples'), CATDS: 2.7346087342078398E-2; n = 1.
For test [11], the system named is CDKL5. To be noted: read-out: apparent Kd; compound concentrations: 100 nM and 1000 nM (sheet 'Samples'), CATDS: 8.0435969039111696E-2; n = 1.
The test system of test [12] is CLK1. The conditions noted are these: read-out: apparent Kd; compound concentrations: 100 nM and 1000 nM (sheet 'Samples'), CATDS: 3.0051387692213001E-2; n = 1.
In test [13] the test system is CLK2. To be noted: read-out: apparent Kd; compound concentrations: 100 nM and 1000 nM (sheet 'Samples'), CATDS: 4.01054923107644E-2; n = 1.
Test [14] deals with CLK4. The conditions noted are these: read-out: apparent Kd; compound concentrations: 100 nM and 1000 nM (sheet 'Samples'), CATDS: 3.8689764998843801E-2; n = 1.
The test system of test [15] is DYRK1A. The conditions noted are these: read-out: apparent Kd; compound concentrations: 100 nM and 1000 nM (sheet 'Samples'), CATDS: 7.8363262326560101E-2; n = 1.
Test [16] concerns GSK3A. The conditions noted are these: read-out: apparent Kd; compound concentrations: 100 nM and 1000 nM (sheet 'Samples'), CATDS: 0.62281927903821299; n = 1.
In test [17] the test system is GSK3B. To be noted: read-out: apparent Kd; compound concentrations: 100 nM and 1000 nM (sheet 'Samples'), CATDS: 0.401572679379325; n = 1.
The subject of test [18] is ICK. To be noted: read-out: apparent Kd; compound concentrations: 100 nM and 1000 nM (sheet 'Samples'), CATDS: 0.15504301579156199; n = 1.
Test [19] concerns MAP2K1. To be noted: read-out: apparent Kd; compound concentrations: 100 nM and 1000 nM (sheet 'Samples'), CATDS: 2.5511986591555801E-2; n = 1.
Test [20] relates to MAP2K2. The conditions noted are these: read-out: apparent Kd; compound concentrations: 100 nM and 1000 nM (sheet 'Samples'), CATDS: 2.5311950645342699E-2; n = 1.
The subject of test [21] is MAPK7. The conditions noted are these: read-out: apparent Kd; compound concentrations: 100 nM and 1000 nM (sheet 'Samples'), CATDS: 2.4862770710026599E-2; n = 1.
Test [22] concerns NQO1. To be noted: read-out: apparent Kd; compound concentrations: 100 nM and 1000 nM (sheet 'Samples'), CATDS: 3.3718961414702597E-2; n = 1.
For test [23], the system named is PIM1. The conditions noted are these: read-out: apparent Kd, compound concentrations: 100 nM and 1000 nM (sheet 'Samples'), n = 1.
The test system of test [24] is PIM2. The conditions noted are these: read-out: apparent Kd, compound concentrations: 100 nM and 1000 nM (sheet 'Samples'), n = 1.
The test system of test [25] is PRKACG. To be noted: read-out: apparent Kd; compound concentrations: 100 nM and 1000 nM (sheet 'Samples'), CATDS: 4.2614442075595102E-2; n = 1.
Test [26] relates to PYGL. The conditions noted are these: read-out: apparent Kd; compound concentrations: 100 nM and 1000 nM (sheet 'Samples'), CATDS: 2.55419672432197E-2; n = 1.
Test [27] has as its system RIOK2. The conditions noted are these: read-out: apparent Kd; compound concentrations: 100 nM and 1000 nM (sheet 'Samples'), CATDS: 2.90661770930771E-2; n = 1.
The test system of test [28] is BTK. To be noted: read-out: apparent Kd; compound concentrations: 100 nM and 1000 nM (sheet 'Samples'), CATDS: 5.4009737115297697E-2; n = 1.
The subject of test [29] is CDC42BPG. The conditions noted are these: read-out: apparent Kd; compound concentrations: 100 nM and 1000 nM (sheet 'Samples'), CATDS: 4.9090451053861402E-2; n = 1.
In test [30] the test system is CSNK1A1. The conditions noted are these: read-out: apparent Kd; compound concentrations: 100 nM and 1000 nM (sheet 'Samples'), CATDS: 4.23666657347909E-2; n = 1.
For test [31], the system named is CSNK1E. The conditions noted are these: read-out: apparent Kd; compound concentrations: 100 nM and 1000 nM (sheet 'Samples'), CATDS: 3.8720748933532501E-2; n = 1.
Test [32] deals with CSNK1G3. To be noted: read-out: apparent Kd; compound concentrations: 100 nM and 1000 nM (sheet 'Samples'), CATDS: 4.2624276708998099E-2; n = 1.
In test [33] the test system is IARS. To be noted: read-out: apparent Kd; compound concentrations: 100 nM and 1000 nM (sheet 'Samples'), CATDS: 4.0140361212157798E-2; n = 1.
Test [34] relates to MAPK14. To be noted: read-out: apparent Kd; compound concentrations: 100 nM and 1000 nM (sheet 'Samples'), CATDS: 5.21130062125853E-2; n = 1.
Test [35] relates to OPA1. The conditions noted are these: read-out: apparent Kd; compound concentrations: 100 nM and 1000 nM (sheet 'Samples'), CATDS: 4.7870015182345502E-2; n = 1.
Test [36] concerns PIK3CD. The conditions noted are these: read-out: apparent Kd; compound concentrations: 100 nM and 1000 nM (sheet 'Samples'), CATDS: 0.15137185396719799; n = 1.
Test [37] concerns RAB14. The conditions noted are these: read-out: apparent Kd; compound concentrations: 100 nM and 1000 nM (sheet 'Samples'), CATDS: 4.5308660485802198E-2; n = 1.
Test [38] relates to RPS6KA3. To be noted: read-out: apparent Kd; compound concentrations: 100 nM and 1000 nM (sheet 'Samples'), CATDS: 4.2284934101133903E-2; n = 1.
For test [39], the system named is RPS6KA6. The conditions noted are these: read-out: apparent Kd; compound concentrations: 100 nM and 1000 nM (sheet 'Samples'), CATDS: 6.3682849838720093E-2; n = 1.
Test [40] deals with SRC. To be noted: read-out: apparent Kd; compound concentrations: 100 nM and 1000 nM (sheet 'Samples'), CATDS: 4.8588200967613397E-2; n = 1.
The subject of test [41] is STK3. The conditions noted are these: read-out: apparent Kd; compound concentrations: 100 nM and 1000 nM (sheet 'Samples'), CATDS: 4.1174689810954603E-2; n = 1.
The subject of test [42] is TAOK1. The conditions noted are these: read-out: apparent Kd; compound concentrations: 100 nM and 1000 nM (sheet 'Samples'), CATDS: 5.56620194527895E-2; n = 1.

Structures are written as SMILES. Where two headings read alike, the source gives them in different places.

For the compound `O=C(Nc1n[nH]c2nnc(-c3cccnc3)cc12)C1CC1.O=C(O)C(F)(F)F` [SB-675259-M], the potency estimated from few doses is 1030 nM in test [1] (CATDS: 3.00594248157054E-2); 2130 nM in test [2]; 1240 nM in test [3] (CATDS: 2.84891592844819E-2); 1130 nM in [4] (CATDS: 2.9280872528565802E-2); 151 nM in test [5]; 726 nM in test [6]. Also, the potency estimated from few doses in test [7] is 1460 nM; in test [8], 366 nM; in test [9], 671 nM; in [10], 1440 nM; in [11], 87 nM; in test [12], 1030 nM. Also, the potency estimated from few doses in test [13] is 454 nM; in test [14], 498 nM; in test [15] it was 92.6 nM; in test [16], 0.113 nM; in [17], 0.279 nM; in test [18], 14.7 nM. The potency estimated from few doses in test [19] was 1890 nM; in test [20], 1960 nM; in test [21] it was 2120 nM; in test [22], 727 nM; in test [23] (CATDS: 3.8297140879790803E-2) it was 512 nM; in [24] (CATDS: 4.1089094062549299E-2) it was 426 nM. Besides, the potency estimated from few doses is 389 nM in [25], 1880 nM in test [26] and 1160 nM in test [27].

For the compound `COc1cccc(C2=C(c3cn(C)c4ccc(Cl)cc34)C(=O)NC2=O)c1` [RO3300230-000], the potency estimated from few doses in test [1] (CATDS: 4.1233669692049897E-2) is 1860 nM; in test [3] (CATDS: 4.32167355318668E-2), 1650 nM; in [4] (CATDS: 4.9283792774051899E-2) it was 1210 nM; in [28], 993 nM; in [29], 1220 nM; in test [30], 1730 nM. The potency estimated from few doses in test [31] was 2230 nM; in test [32] it was 1710 nM; in test [33] it was 2010 nM; in [34], 1070 nM; in [35], 1290 nM; in test [36], 189 nM. Also, the potency estimated from few doses is 1120 nM in test [23] (CATDS: 5.1032643222322503E-2); 133 nM in [24] (CATDS: 0.19635235530270301); 1460 nM in [37]; 1740 nM in test [38]; 723 nM in test [39]; 1250 nM in test [40]. Besides, the potency estimated from few doses in test [41] was 1870 nM; in [42], 935 nM.
